{
  "source": "PubChem BioAssay AID1259339",
  "about": "(Broad Institute, 2017)",
  "note": "Activity calls are given as the source filed them.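 How the source made its calls: active means fitted AC50 no higher than ten times the top tested dose (cut at about 90 µM in these data); inconclusive means flat curve with 30 to 70% signal loss, or bad fit; inactive means AC50 beyond ten times the top dose.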",
  "data": [
    {"assay": "TruHit bead signal quenchers or artefacts – biochemical, TruHit kit, artefact control, dose response (AID 1259339)", "conditions": "TruHit alphaLISA kit signal interference counterscreen; series mostly up to 80 µM", "values": [
      {"smiles": "O=C(O)C1Oc2cc3ccccc3cc2O1", "AC50": "30.2 µM (active)"},
      {"smiles": "Cc1cncc(-c2ccc(S(N)(=O)=O)cc2F)c1", "AC50": "inactive"},
      {"smiles": "COc1ccc(-c2nnc(-c3nc(Nc4ccc(NC(C)=O)cc4)c4ccccc4n3)o2)cc1", "AC50": "> 160 µM (inactive)"},
      {"smiles": "COc1ccc(NC(=O)CN(C)C(=O)c2cc(-c3ccco3)nc3ccccc23)cc1", "AC50": "36.6 µM (active)"},
      {"smiles": "COC[C@]1(O)CCN(C(=O)CCN(C)S(C)(=O)=O)CC1(C)C", "AC50": "inactive"},
      {"smiles": "Cc1ccccc1C(=O)Nc1cnc(N2CCC(C(N)=O)(N3CCCCC3)CC2)c(C(=O)O)c1", "AC50": "inactive"},
      {"smiles": "Cc1ccc2cc(CN(Cc3ccco3)S(C)(=O)=O)c(=O)[nH]c2c1", "AC50": "inactive"},
      {"smiles": "C[C@H](CO)N1C[C@H](C)[C@@H](CN(C)CC2CCCCC2)OCCCC[C@H](C)Oc2ccc(NS(=O)(=O)c3ccc(F)cc3)cc2C1=O", "AC50": "inactive"},
      {"smiles": "O=C(COC(=O)c1cc(-c2ccco2)nc2ccccc12)NCc1ccccc1", "AC50": "35.1 µM (active)"},
      {"smiles": "O=C1CC2(CCN(C(=O)Nc3ccccc3)CC2)CN1Cc1ccc(Cl)cc1", "AC50": "inactive"},
      {"smiles": "O=c1/c(=C/c2ccco2)sc2nc3ccccc3n12", "AC50": "> 160 µM (inactive)"},
      {"smiles": "Cc1ccc(Nc2nc(C(=O)Nc3ccc(Cl)cc3)nc3ccccc23)cc1", "AC50": "inactive"},
      {"smiles": "NC(=O)c1ccc(CN2C(=O)C3(CCNCC3)Nc3ccccc32)cc1", "AC50": "inactive"},
      {"smiles": "O=C(NCCc1ccco1)c1ccc(OCc2cn3ccccc3n2)cc1", "AC50": "inactive"},
      {"smiles": "OCc1ccc(O)c2ncccc12", "AC50": "> 160 µM (inactive)"},
      {"smiles": "O=C(Nc1nc(-c2ccccn2)cs1)c1cccc(-n2cnnn2)c1", "AC50": "inactive"},
      {"smiles": "O=S(=O)(c1ccccc1)N1CC2CN(Cc3ccc(O)cc3)C2C1", "note": "(centres undefined)", "AC50": "inactive"},
      {"smiles": "NC(=O)C1(N2CCCCC2)CCN(c2ncc(NC(=O)c3cccc(Cl)c3)cc2C(=O)O)CC1", "AC50": "> 160 µM (inactive)"},
      {"smiles": "CCn1ccnc1C1CCN(C(=O)CCn2c(C)nc3ccccc32)CC1", "AC50": "inactive"}
    ]}
  ]
}
